# Laboratory results reported in PubChem BioAssay AID1259343 (VanderVen Lab, College of Veterinary Medicine, Cornell …, 2017).
# The whole screen tested about 6,200 compounds, of which about 2,900 (47%) were called active. Cut-off read from the data, not from the text of the source: active = inhibition above about 50%; inactive = the rest. So high a share suggests a set chosen from earlier hits. The list shows a part of the results.
# Assay: Mycobacterium tuberculosis growth inhibition, primary screen (AID 1259343)
# Conditions: inhibition: at 10 µM, hits give high values; outcome: 10 uM
row,SMILES,inhibition
1,c1ccc(-c2noc3nc(OCc4ccccn4)ccc23)cc1,50.7% (active)
2,Cc1ccc(Sc2ccc(NC(=O)Cn3cnnn3)cc2)cc1C,4.65% (inactive)
3,Cc1cc(=O)[nH]c(-n2nc(-c3cccs3)cc2NC(=O)CC(C)(C)C)n1,-0.63% (inactive)
4,Cc1sc(NC(=O)CC2(CC(=O)O)CCCCC2)c(C#N)c1C,-8.62% (inactive)
5,CCN(CCn1cccn1)Cc1nc(-c2ccc3c(c2)OCO3)no1,90.5% (active)
6,COc1cccc2c1OCCCN(Cc1nc(-c3ccc(C(F)(F)F)cc3)oc1C)C2,23.4% (inactive)
7,COc1ccc(-c2c(C)nn3c(NCCc4ccccc4)cc(C)nc23)cc1OC,65.5% (active)
8,Cc1ccc(NC(=O)CNC(=O)c2ccccc2)cc1C,-8.08% (inactive)
9,Cc1ccc(C)n1-n1c(C)nc2scc(-c3cccs3)c2c1=O,27.9% (inactive)
10,FC(F)Oc1ccc(-c2csc(=Nc3cccnc3)n2C2CC2)cc1,80.6% (active)
11,O=C(Nc1ccc(Oc2ccccc2F)cc1)C1CCN(CCCn2cccn2)CC1,86.6% (active)
12,CCC(=NNc1ccnc2cc(Cl)ccc12)c1ccccc1,93.9% (active)
13,Cc1ccc(C)c(C(C)CNC(=O)c2cnccn2)c1 (stereo unspecified),21.5% (inactive)
14,O=c1[nH]c2ccccc2n1CCCSc1nnc(COc2ccccc2Cl)o1,42.5% (inactive)
15,O=C(NCc1ccc(OCC2CC2)nc1)c1cccc2cn[nH]c12,79.9% (active)
16,COC(=O)C1=C(C(=O)OC)SC(=C2C(=S)C(C)(C)Nc3ccccc32)S1,27.1% (inactive)
17,Cc1cc(C)c(C(O)c2ncc(-c3cccc4ccccc34)[nH]2)c(C)c1 (stereo unspecified),78.9% (active)
18,CCOC(=O)NC(=O)COC(=O)C1(Cc2ccccc2)CCCCC1,51.4% (active)
19,Cc1nc(-c2ccc(CCNC(=O)c3cc(F)cc(F)c3)s2)cs1,35.7% (inactive)
20,COC(=O)c1cc2cc(Br)ccc2oc1=O,-45.4% (inactive)
21,CC(C)Cc1noc(Cn2cc(I)cn2)n1,91.5% (active)
22,COC(=O)c1c(NC(=O)c2ccccc2Br)sc(C)c1C,88.2% (active)

row,SMILES,inhibition
1,N#Cc1cnc(N(Cc2cccc(O)c2)CC2CC2)c(Cl)c1,-4.43% (inactive)
2,CC(C)(C)N=C1NN=C(c2c[nH]c3ccccc23)CS1,-10% (inactive)
3,Cc1ncc(CN(C)C(=O)c2ccc(Cl)c(Cl)c2O)s1,45.2% (inactive)
4,O=C(CCl)Nc1ccc(OC(F)F)c(Cl)c1,86.6% (active)
5,CC1=NN(C(=O)c2ccccc2)C(C)(NN(C)c2ccccc2)C1 (stereo unspecified),75.7% (active)
6,Cc1nc2sc3c(c2c(=O)o1)CCCCC3,102% (active)
7,C=CCNc1nc(NCCCN2CCCC2=O)c2sc(-c3ccccc3)cc2n1,24.9% (inactive)
8,CCc1ccc(NCC(=O)Nc2ccc(I)cc2C)cc1,53.6% (active)
9,C=CCN(Cc1ccccc1)C(=O)c1cnn2c1[nH]c(=O)c1ccccc12,79.8% (active)
10,Cc1ccc2oc(-c3ccc(C)c(N)c3)nc2c1,37.6% (inactive)
11,COc1ccc(NC(=O)c2sc(=O)n(CCOc3ccc(F)cc3)c2C)cc1OC,27.4% (inactive)
12,NC(COCc1ccccc1)c1csc(Nc2ccc(C(F)(F)F)cn2)n1 (stereo unspecified),66.5% (active)
13,COc1cc(C(=O)N2CCOC(COc3cccc(C(F)(F)F)c3)C2)ccc1F (stereo unspecified),62.2% (active)
14,CC1CCN(c2ncnc3c2cnn3Cc2ccc(Cl)cc2)CC1,62.6% (active)
15,O=C(Cc1coc(-c2ccccc2)n1)NC1CCCC1,21.1% (inactive)
16,COc1ccc(NC(=O)c2ccc3c(c2)CCCC3)c(OC)c1,10.4% (inactive)
17,Cc1ccc(C(=O)O)cc1OCc1csc(Br)c1,7.03% (inactive)
18,O=C1CCCCC1Sc1nnc(Nc2ccccc2)s1 (stereo unspecified),6.48% (inactive)
19,CC(C)c1ccc(NC(=O)C2CCS(=O)(=O)C2)cc1 (stereo unspecified),75.6% (active)
20,Cc1csc(Sc2ccc(NC(=O)c3cnn(C)c3C)cc2)n1,16.3% (inactive)
21,Cc1ccccc1N1CCN(C(=O)CCc2nnc(CCCc3ccccc3)o2)CC1,26% (inactive)
22,C=CCSc1nnc(NC(=O)c2cc(Br)ccc2Cl)s1,9.41% (inactive)

row,SMILES,inhibition
1,CC(C(=O)Nc1ccc(C#N)cc1)N1CC=C(c2ccccc2)CC1 (stereo unspecified),49.1% (inactive)
2,Cc1ccc(C(=O)NC(C)C23CC4CC(CC(C4)C2)C3)s1 (stereo unspecified),93.3% (active)
3,Cc1sc(-c2cccc(O)c2)nc1-c1ccccc1,23.1% (inactive)
4,Cc1cc(N)n(-c2nc3c(cnn3-c3ccc(C)c(C)c3)c(=O)[nH]2)n1,33.8% (inactive)
5,CCN1CC(=Cc2cc(C)n(C3CC3)c2C)C(=O)C(=Cc2cc(C)n(C3CC3)c2C)C1,30.3% (inactive)
6,NCC(=O)Nc1ccc(-n2nc(C(F)(F)F)cc2-c2ccc3c(ccc4ccccc43)c2)cc1,73.5% (active)
7,CCc1c(C)nc(-n2nc(C)cc2NC(=O)c2ccccc2C)[nH]c1=O,12.6% (inactive)
8,COc1cc(=C2C=c3ccccc3=N2)[nH]/c1=C\c1[nH]c(C)cc1C,-5.42% (inactive)
9,CCc1cc(=O)[nH]c(-n2nc(C)cc2NC(=O)C2CC2)n1,101% (active)
10,CC(C)(C)c1ccc(-c2nnc(SCC(N)=O)o2)cc1,98.8% (active)
11,CC(=O)Nc1cc(C)nn1-c1nc(C)cc(=O)[nH]1,100% (active)
12,CCC(C(=O)c1ccc2ncccc2c1)c1ccccc1 (stereo unspecified),58.2% (active)
13,CC1(C)C(C(Cl)Cl)C2(Cl)C(Cl)C(Cl)C1(Cl)C2(Cl)Cl (stereo unspecified),76.2% (active)
14,CCCCNC(=O)CSc1nnc(Nc2ccc(CC)cc2)s1,45.2% (inactive)
15,CSc1nc(N)nc(SCc2ccc(F)cc2)c1C#N,53.4% (active)
16,CNC(=S)Nc1ccc(N2CCOCC2)cc1,101% (active)
17,CNC(=O)c1ccc(OCc2cccc(F)c2)cc1,78.6% (active)
18,COc1ccc2oc(=Nc3cccc(C#N)c3)c(-c3nc4ccccc4[nH]3)cc2c1,-9.36% (inactive)
19,CCn1nnc2c(N3CCC(Cc4ccccc4)CC3)ncnc21,75.6% (active)
20,CC1Cc2cc(-c3cc(CC(=O)NCc4cccnc4)no3)ccc2O1 (stereo unspecified),37.3% (inactive)
21,CCCC1C=CCN1C(=O)c1cc(COc2ccc3c(c2)OCO3)[nH]n1 (stereo unspecified),31.8% (inactive)
22,O=c1ccc(-c2cccc(Br)c2)nn1Cc1ccccc1,22.6% (inactive)

row,SMILES,inhibition
1,OCC1(Cc2ccccc2Cl)CCN(CC#Cc2ccccc2)CC1,83.9% (active)
2,CCCCc1nnc(-c2cc3ccccc3[nH]2)o1,18.4% (inactive)
3,CCOc1ccc(N2C(=O)C3N=NN(Cc4cc(C(=O)OC)ccc4OC)C3C2=O)cc1 (stereo unspecified),-31.4% (inactive)
4,c1csc(Cn2nnnc2Sc2ncnc3sccc23)c1,-23.8% (inactive)
5,CC(NCCC(c1ccccc1)c1ccccc1)c1ccccc1 (stereo unspecified),58.2% (active)
6,COc1ccc(Cl)cc1NC(=O)c1ccc2c(c1)OCCCO2,29.1% (inactive)
7,CC(=NNc1ncc(Cl)cc1Cl)c1ccc(Cl)s1,30.7% (inactive)
8,O=C(NNS(=O)(=O)c1ccc2c(c1)OCCO2)c1cc2c(s1)CCCCC2,20.9% (inactive)
9,Cc1cc(NC(=O)C(C)Oc2ccc3c(=O)c(-c4ccccc4)c(C)oc3c2)no1 (stereo unspecified),70.1% (active)
10,O=c1c(Cl)c(Cl)cnn1-c1ccc(N2CCOC(c3ccccc3)C2)c(Cl)c1 (stereo unspecified),16.1% (inactive)
11,O=C(O)c1ccc(CN2CCc3cc(-n4cccn4)cnc32)cc1,26.6% (inactive)
12,Cc1ccc(CC(SCc2ccccc2)C(=O)O)cc1C (stereo unspecified),57.4% (active)
13,O=[N+]([O-])c1cnc(Nc2ccccc2O)c([N+](=O)[O-])c1,26.1% (inactive)
14,O=C1CC(Nc2ccc3c(c2)OCCCO3)C(=O)N1CCc1ccccc1F (stereo unspecified),53.9% (active)
15,Fc1ccc(NC(=S)NC2CCCCC2)c(F)c1F,18.1% (inactive)
16,CN(Cc1ccc(F)cc1)Cc1nc(Cc2ccccc2Cl)no1,89.3% (active)
17,OCCC#Cc1ccc(CN2CCCC(Nc3ccccc3)C2)cc1 (stereo unspecified),70.9% (active)
18,FC(F)(F)c1ccc(-c2cnnc(N3CCC(c4ccncc4)CC3)n2)cc1,37.4% (inactive)
19,Cc1cc(OCC2CN(C(=O)Cc3ccc4c(c3)OCO4)CCO2)ccc1Cl (stereo unspecified),65.7% (active)
20,Cc1ccc(COc2ccc3c(C4CC4)noc3n2)cc1,46.7% (inactive)
21,Cc1c(C(=O)NC2CCCCC2)oc2ccccc12,90.9% (active)
22,COC(=O)C(C)Sc1ncnc2sc(C)c(C)c12 (stereo unspecified),-21% (inactive)

row,SMILES,inhibition
1,CN(Sc1ccccc1[N+](=O)[O-])c1ccccc1,30.9% (inactive)
2,O=C1Oc2ccccc2C1=Cc1c(Cl)cccc1Cl,59% (active)
3,Cc1ccc(Cl)cc1NCc1cnc(Cl)s1,26.4% (inactive)
4,Cn1ccsc1=NC(=O)CCN1c2ccccc2Sc2ccccc21,-5.61% (inactive)
5,O=C(COCc1ccccc1)N(Cc1ccccc1)Cc1nc2cc(Cl)ccc2o1,-20.6% (inactive)
6,O=S(=O)(Nc1cnc(-c2ccccc2)nc1)c1ccc(F)c(F)c1,58.3% (active)
7,O=[N+]([O-])c1cc(S(=O)(=O)C(F)(F)F)ccc1N1CCN(c2ccccc2F)CC1,24.3% (inactive)
8,CCCn1ncc(CN2CCOC(c3ccc(Cl)c(Cl)c3)C2)c1C (stereo unspecified),7.23% (inactive)
9,CCCCCCCC(C)=NNc1nc2ccccc2s1,inactive
10,CCCOC(=O)c1ccc(NCN2C(=O)c3ccccc3C2=O)cc1,93.9% (active)
11,CCc1cc(=O)[nH]c(-n2nc(C)cc2NC(=O)C2c3ccccc3Oc3ccccc32)n1,101% (active)
12,CC(C)CSc1nnc(C2CCCCC2)o1,-1.92% (inactive)
13,O=C(NNC(=O)C1COc2ccccc2O1)c1cccc(C(F)(F)F)c1 (stereo unspecified),-52.4% (inactive)
14,Cc1cc(C)c2nc(N3CCNCC3)sc2c1,97.1% (active)
15,N#Cc1cccc(S(=O)(=O)Oc2ccccc2)c1,68.3% (active)
16,N[C@H](C(=O)O)[C@@H]1CC(Cl)=NO1,91.8% (active)
17,CCOC(=O)C1(Cc2cccc(Cl)c2)CCCN(C(=O)CCC(F)(F)F)C1 (stereo unspecified),-43.9% (inactive)
18,Cc1cc(I)ccc1N,83.3% (active)
